In PubChem BioAssay (NCATS) one finds Potency and activity change, negative = inhibition data, which are given here for 38 compounds.

Results filed as inconclusive are left out. Entries that show only a call come without a potency. Values without a mark were called inactive. Activity calls are given as the source filed them. Calls come from the whole dose curve; as a rule, active = well fitted inhibition curve with a large enough effect; inconclusive = small, poorly fitted or top-dose-only effect; inactive = flat fitted curve, though single readings scatter.
Note: nearly all actives have a fitted effect of over 65% in size.

Sequence of Phospholipid hydroperoxide glutathione peroxidase GPX4 (Homo sapiens) (P36969 whole entry, looked up): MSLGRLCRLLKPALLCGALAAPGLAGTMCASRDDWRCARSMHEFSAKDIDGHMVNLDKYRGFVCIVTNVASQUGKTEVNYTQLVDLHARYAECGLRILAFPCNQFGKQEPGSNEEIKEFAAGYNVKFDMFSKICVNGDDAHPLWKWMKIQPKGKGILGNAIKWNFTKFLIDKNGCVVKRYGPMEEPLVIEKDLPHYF
Sequence of Glutathione peroxidase 1 (Homo sapiens) (P07203 whole entry, looked up): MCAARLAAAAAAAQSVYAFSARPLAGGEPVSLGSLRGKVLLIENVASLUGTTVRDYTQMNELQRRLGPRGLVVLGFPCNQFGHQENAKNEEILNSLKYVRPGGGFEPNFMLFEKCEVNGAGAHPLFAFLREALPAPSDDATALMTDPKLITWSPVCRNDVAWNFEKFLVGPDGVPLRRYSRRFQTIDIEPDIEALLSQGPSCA

The first assay concerns the target Glutathione peroxidase 1 (Homo sapiens) (UniProt P07203). Briefly: Primary qHTS Assay for Inhibitors of Recombinant Selenoprotein Glutathione Peroxidase 1 (GPX1) (AID 1845191). Particulars: recombinant GPX1, GR-coupled NADPH fluorescence, 15 min; series mostly up to 48.8 µM. The gist of the method: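 Recombinant GPX1 (10 nM final) was preincubated with compound for 30 min at room temperature, then reacted with 1 mM GSH, 0.5 mM CHP, 0.5 mM NADPH and 100 nM glutathione reductase; NADPH fluorescence (340/450 nm) was read at 0 and 15 min.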
For orientation: qHTS replaces the single test concentration by a dilution series.
In the case of `C[C@]12CCC(=O)C=C1[C@@H](O)C[C@@H]1[C@@H]2[C@@H](O)C[C@@]2(C)[C@H]1CC[C@]2(O)C(=O)CO`, the Potency entry was “inactive”. Take `CC1=C2C3OC(=O)C(C)C3(O)CCC2(C)CCC1=O` (centres undefined): the Potency entry is “inactive”.

As to `C[C@@H]1CC[C@]2(C(=O)O)CC[C@]3(C(=O)O)C(=CCC4[C@@]5(C)CC[C@H](O[C@@H]6O[C@@H](C)[C@H](O[C@@H]7O[C@H](CO)[C@@H](O)[C@H](O)[C@H]7O)[C@@H](O)[C@H]6O)C(C)(C)C5CC[C@]43C)C2[C@H]1C` (some centres undefined), the Potency result is “inactive”. Same read-out and setting: then `CC(=O)OC1C=C(C(=O)O)C2(CO)CCC(C)C(C)(CCc3ccoc3)C2C1` (centres undefined), with “inactive”. Turning to `CC1CCC2(C)C(CC(O)C(O)C23CO3)C1(C)CCC1=CC(O)OC1=O` (centres undefined), the Potency result is “inactive”.

As for `O=c1ccn(C2OC(CO)C(O)C2O)c(=O)[nH]1` (centres undefined), the Potency entry was “inactive”. Same read-out and setting: then `NCCCC[C@H](NC(=O)[C@@H]1Cc2ccccc2CN1C(=O)CCC(=O)c1ccccc1)C(=O)NCC(c1ccccc1)c1ccccc1`, with “inactive”.

For `C=C1C(OC(C)=O)C(=O)C2C(C)(C)C(OC(C)=O)CCC2(C)C1CC(OC(C)=O)/C(C)=C/COC(C)=O` (centres undefined), the Potency entry was “inactive”. `CC1CCC2C(C)(C)C(O)CCC2(C)C12Cc1c(O)cc3c(c1O2)C(N)=NC3` (centres undefined): the Potency entry was “inactive”.

As for `CC(C)=CCC[C@](C)(O[C@@H]1O[C@H](CO[C@@H]2OC[C@@H](O)[C@H](O)[C@H]2O)[C@@H](O)[C@H](O)[C@H]1O)[C@H]1CC[C@]2(C)[C@@H]1[C@H](O)C[C@@H]1[C@@]3(C)CC[C@H](O[C@@H]4O[C@H](CO)[C@@H](O)[C@H](O)[C@H]4O[C@@H]4O[C@H](CO)[C@@H](O)[C@H](O)[C@H]4O)C(C)(C)[C@@H]3CC[C@]12C`, the Potency result was “inactive”. For `CC1CCC2(C(=O)OC3OC(CO)C(O)C(O)C3O)CCC3(C(=O)O)C(=CCC4C5(C)CCC(OC6OC(C)C(O)C(O)C6O)C(C)(C)C5CCC43C)C2C1C` (centres undefined), the Potency result is “inactive”. Take `COc1cc(/C=C/C(=O)OC2[C@H](O)CC(O)(C(=O)O)C[C@H]2O)ccc1O` (some centres undefined): the Potency entry was “inactive”. Turning to `CC1(C)C(O)CCC2(C)C1C(O)C=C1COC(=O)C12O` (centres undefined), the Potency entry was “inactive”.

For `CC(C)C(=O)O[C@@H]1[C@@H](O)[C@@H](O[C@H]2O[C@H](CO)[C@@H](O)[C@H](O)[C@H]2O)O[C@H](CO)[C@H]1O`, the Potency result is “inactive”. For `CCC(C)(O)C(O)C(=O)OCc1ccc(O[C@@H]2O[C@H](CO)[C@@H](O)[C@H](O)[C@H]2O)c(OC)c1` (some centres undefined), the Potency entry is “inactive”. Same read-out and setting: in the case of `CC1=C(C)C(=O)OC(C(C)(O)C2CCC3C4CC=C5CC(OC6OC(COC7OC(CO)C(O)C(O)C7O)C(O)C(O)C6O)CC(O)C5(C)C4CCC32C)C1` (centres undefined) it was “inactive”.

The next assay has as its target Phospholipid hydroperoxide glutathione peroxidase GPX4 (Homo sapiens) (UniProt P36969). The assay is described as follows: Primary qHTS Assay for Inhibitors of Recombinant Selenoprotein Glutathione Peroxidase 4 (GPX4) (AID 1845192). The settings on record: recombinant GPX4, GR-coupled NADPH fluorescence, 15 min; series mostly up to 50 µM. A digest of the protocol:
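GR-coupled readout: 100 nM GR, 1 mM GSH, 0.5 mM NADPH; NADPH fluorescence (ex 340/em 450 nm) read at t=0 and after 15 min RT. GPX4 200 nM, preincubated 30 min with compound; substrate 0.5 mM CHP.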
On to `C=C1CCC2C(C)(C)CC(=O)CC2(C)C1CCC(C)CCOC(C)=O` (centres undefined), for which the Potency result was “inactive”. The same measure, in the same setting: in the case of `COc1c2c(c(C)c3c1C(=O)OC3)O[C@@]1(C)C[C@@H](O)[C@]34O[C@](OC)(CC[C@]3(C)[C@H]1C2)OC4(C)C` it was “inactive”; in that of `COc1c(C)c(C(=O)c2ccc(N)c(C(=O)O)c2)n2ccccc12`, “inactive”. Still for that read-out and setting: then `CC[C@H]1OC(=O)[C@H](C)[C@@H](OC2C[C@@](C)(OC)[C@@H](O)[C@H](C)O2)[C@H](C)[C@@H](OC2O[C@H](C)C[C@H](NC)[C@H]2O)[C@](C)(O)C[C@@H](C)CN(C)[C@H](C)[C@@H](O)[C@]1(C)O` (some centres undefined), with “inactive”. The same measure, in the same setting: in the case of `C=CC1C(O[C@@H]2O[C@H](CO)[C@@H](O)[C@H](O)[C@H]2O)OC=C(C(=O)OC)C1Cc1nccc2c1[nH]c1ccccc12` (some centres undefined) it was “inactive”; in that of `CCC(=O)O[C@]1(C(=O)CCl)[C@@H](C)C[C@H]2[C@@H]3C[C@H](F)C4=CC(=O)C=C[C@]4(C)[C@@]3(F)[C@@H](O)C[C@@]21C`, “inactive”. As to `CC1=CC(=O)OC(C)(CC(C)(O)C(=O)O)C1` (centres undefined), the Potency result is “inactive”. Still for that read-out and setting: then `CC1(CO)CC[C@]2(C(=O)O[C@@H]3O[C@H](CO)[C@@H](O)[C@H](O)[C@H]3O)CC[C@]3(C)C(=CCC4[C@@]5(C)CC[C@H](O[C@@H]6O[C@H](C(=O)O)[C@@H](O)[C@H](O)[C@H]6O)C(C)(C)C5CC[C@]43C)C2C1` (some centres undefined), with “inactive”.

For `COCC(=O)N1CCc2cc(-c3csc(NC(=O)c4cc(OC)cc(OC)c4)n3)ccc21`, the Potency entry is “inactive”.

For `COC(=O)[C@]12C(=O)C(C)=C(O)[C@@]1(C)C(C)=CC1[C@@]34CC[C@@H](OC(C)=O)C(C)(C)C3[C@H](C[C@]12C)OC4=O` (some centres undefined), the Potency entry is “inactive”.

Turning to `CC1(C)CC(=O)N(CCCCN2CCN(c3ncccn3)CC2)C(=O)C1`, the Potency result was “inactive”. The same measure, in the same setting: then `CC(CO[C@@H]1O[C@H](COC(=O)/C=C/c2ccc(O)c(O)c2)[C@@H](O)[C@H](O)[C@H]1O)C1(O)COC(=O)C1` (some centres undefined), with “inactive”; and `CNC(=O)c1ccc2cc([C@@]3(O)CCn4cncc43)ccc2c1`, with “inactive”. Still for that read-out and setting: then `CCOC(=O)c1ccc(N(C)c2csc(-c3ccccc3)n2)cc1`, with “inactive”. For `C=C1[C@@H]2CC[C@@]3(C)[C@H](c4ccoc4)OC(=O)C[C@]13O[C@H]1CC(=O)C(C)(C)[C@H](CC(=O)OC)[C@]12C`, the Potency result was “inactive”. The same measure, in the same setting: in the case of `Cc1coc2c1CC1OC1(C)CCC1OC1(C)C2` (centres undefined) it was “inactive”. Still for that read-out and setting: in the case of `CC12CCC3c4ccc(O)cc4CCC3C1CCC2OC1OC(C(=O)O)C(O)C(O)C1O` (centres undefined) it was “inactive”; in that of `CCOc1ccc(-c2ccc(Cn3c(CC(C)(C)C(=O)O)c(SC(C)(C)C)c4cc(OCc5ccc(C)cn5)ccc43)cc2)cn1`, “inactive”; in that of `CC1=CC(=O)C[C@H]2[C@@H]1CC[C@@H](C)[C@]21CO[C@H](c2ccoc2)C1=O`, “inactive”. For `C/C=C(\C)C(=O)O[C@@H](C)[C@H]1CC[C@]2(O)C3CCC4C[C@@H](OC5CC(OC)C(OC6CC(OC)C(OC7CC(OC)C(OC8OC(C)C(OC9OC(CO)C(O)C(O)C9O)C(OC)C8O)C(C)O7)C(C)O6)C(C)O5)CC[C@]4(C)C3[C@H](O)[C@@H](O)[C@]12C` (some centres undefined), the activity change, negative = inhibition is -0.387% [at 9.73 µM].

For the compound `CC1(C)CCC(C)(C)c2cc([C@@H](O)C(=O)Nc3ccc(C(=O)O)cc3F)ccc21`, the Potency entry is “inactive”. Same read-out and setting: in the case of `CC(CCC1(O)OC2CC3C4CCC5CC(O[C@@H]6O[C@H](CO)[C@@H](O)[C@H](O)[C@H]6O[C@@H]6OC[C@@H](O)[C@H](O)[C@H]6O)C(O)CC5(C)C4CCC3(C)C2C1C)CO[C@@H]1O[C@H](CO)[C@@H](O)[C@H](O)[C@H]1O` (some centres undefined) it was “inactive”. Take `C[C@]12CCC(=O)C=C1[C@@H](O)C[C@@H]1[C@@H]2[C@@H](O)C[C@@]2(C)[C@H]1CC[C@]2(O)C(=O)CO`: the Potency entry was “inactive”.

Regarding `CC1=C2C3OC(=O)C(C)C3(O)CCC2(C)CCC1=O` (centres undefined), the Potency result is “inactive”.

`C[C@@H]1CC[C@]2(C(=O)O)CC[C@]3(C(=O)O)C(=CCC4[C@@]5(C)CC[C@H](O[C@@H]6O[C@@H](C)[C@H](O[C@@H]7O[C@H](CO)[C@@H](O)[C@H](O)[C@H]7O)[C@@H](O)[C@H]6O)C(C)(C)C5CC[C@]43C)C2[C@H]1C` (some centres undefined): the Potency result was “inactive”. On the same count and under the same terms, then `CC(=O)OC1C=C(C(=O)O)C2(CO)CCC(C)C(C)(CCc3ccoc3)C2C1` (centres undefined), with “inactive”. Consider `CC1CCC2(C)C(CC(O)C(O)C23CO3)C1(C)CCC1=CC(O)OC1=O` (centres undefined), for which the Potency result is “inactive”.

For the compound `O=c1ccn(C2OC(CO)C(O)C2O)c(=O)[nH]1` (centres undefined), the Potency entry was “inactive”. Consider `NCCCC[C@H](NC(=O)[C@@H]1Cc2ccccc2CN1C(=O)CCC(=O)c1ccccc1)C(=O)NCC(c1ccccc1)c1ccccc1`, for which the Potency result is “inactive”. Turning to `C=C1C(OC(C)=O)C(=O)C2C(C)(C)C(OC(C)=O)CCC2(C)C1CC(OC(C)=O)/C(C)=C/COC(C)=O` (centres undefined), the Potency entry is “inactive”. Still for that read-out and setting: in the case of `CC1CCC2C(C)(C)C(O)CCC2(C)C12Cc1c(O)cc3c(c1O2)C(N)=NC3` (centres undefined) it was “inactive”; in that of `CC(C)=CCC[C@](C)(O[C@@H]1O[C@H](CO[C@@H]2OC[C@@H](O)[C@H](O)[C@H]2O)[C@@H](O)[C@H](O)[C@H]1O)[C@H]1CC[C@]2(C)[C@@H]1[C@H](O)C[C@@H]1[C@@]3(C)CC[C@H](O[C@@H]4O[C@H](CO)[C@@H](O)[C@H](O)[C@H]4O[C@@H]4O[C@H](CO)[C@@H](O)[C@H](O)[C@H]4O)C(C)(C)[C@@H]3CC[C@]12C`, “inactive”; in that of `CC1CCC2(C(=O)OC3OC(CO)C(O)C(O)C3O)CCC3(C(=O)O)C(=CCC4C5(C)CCC(OC6OC(C)C(O)C(O)C6O)C(C)(C)C5CCC43C)C2C1C` (centres undefined), “inactive”. On the same count and under the same terms, then `COc1cc(/C=C/C(=O)OC2[C@H](O)CC(O)(C(=O)O)C[C@H]2O)ccc1O` (some centres undefined), with “inactive”; and `CC1(C)C(O)CCC2(C)C1C(O)C=C1COC(=O)C12O` (centres undefined), with “inactive”. Consider `CC(C)C(=O)O[C@@H]1[C@@H](O)[C@@H](O[C@H]2O[C@H](CO)[C@@H](O)[C@H](O)[C@H]2O)O[C@H](CO)[C@H]1O`, for which the Potency result was “inactive”. `CCC(C)(O)C(O)C(=O)OCc1ccc(O[C@@H]2O[C@H](CO)[C@@H](O)[C@H](O)[C@H]2O)c(OC)c1` (some centres undefined): the Potency entry was “inactive”. Turning to `CC1=C(C)C(=O)OC(C(C)(O)C2CCC3C4CC=C5CC(OC6OC(COC7OC(CO)C(O)C(O)C7O)C(O)C(O)C6O)CC(O)C5(C)C4CCC32C)C1` (centres undefined), the Potency result is “inactive”.
